From PubChem BioAssay (NCATS) come the findings set out here.

The nature of assay [1]: Primary qHTS for inhibitors of SARS-S pseudo-typed particle cell entry (AID 1479145). For activity change, negative = inhibition: % is set by controls: 0 for no effect and ±100 for the full control effect. Note: nearly all actives have a fitted effect of over 45% in size. The note with it: outcome: dose series up to 57.1 µM unless noted.
A short description of assay [2]: Primary qHTS for Huh7 cytotoxicity: counterscreen for inhibitors of MERS-S pseudotyped particle cell entry (AID 1479147). The note with it: outcome: dose series up to 57.1 µM unless noted. On the technique in general: In qHTS, concentration-response curves come from the screen itself.
Assay [3] is described as follows: Primary qHTS for inhibitors of MERS-S pseudo-typed particle cell entry (AID 1479149). For activity change, negative = inhibition: % is set by controls: 0 for no effect and ±100 for the full control effect. Note: nearly all actives have a fitted effect of over 60% in size. Conditions: outcome: dose series up to 57.1 µM unless noted.
A short description of assay [4]: Primary qHTS for Vero E6 cytotoxicity: counterscreen for inhibitors of SARS-S pseudo-typed particle cell entry (AID 1479150). The note with it: outcome: dose series up to 57.1 µM unless noted.
Assay [5] is described as follows: Cytotoxicity counterscreen for inhibitors of SARS-CoV-2 cell entry (AID 1645845). Note: nearly all actives have a fitted effect of over 50% in size. Conditions: outcome: dose series up to 57.1 µM unless noted. The essentials: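 After a 15 min room-temperature ATPLite 1step step, luminescence reflected ATP remaining in HEK293-ACE2 cells exposed to compound for 1 h plus 48 h at 37 C, with percent activity set by cell and no-cell controls.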
For orientation: Counterscreens check selectivity or assay interference.

The nature of assay [6]: KB-8-5-11 P-gp reporter qHTS against the NCATS DSHEA and TCM libraries (AID 1919977; active = well fitted curve in the direction sought with a large enough effect; an effect the other way counts as inactive or inconclusive; note: 0% is about no effect). A digest of the protocol:
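KB-8-5-11, 500 cells/well, DMEM/10% FBS without colchicine; 4 h attach; cpd titrations, 72 h, 37C/5% CO2; CellTiter-Glo, 30 min RT, luminescence.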

For assay [7], the target named is Glutathione peroxidase 1 (Homo sapiens) (UniProt P07203). The experiment in a line: Primary qHTS Assay for Inhibitors of Recombinant Selenoprotein Glutathione Peroxidase 1 (GPX1) (AID 1845191; active = well fitted curve in the direction sought with a large enough effect; an effect the other way counts as inactive or inconclusive; note: nearly all actives have a fitted effect of over 65% in size; for activity, negative = inhibition: % is set by controls: 0 for no effect and ±100 for the full control effect). A digest of the protocol: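 GPX1 10 nM, GR 100 nM, GSH 1 mM, NADPH 0.5 mM, CHP 0.5 mM (final). 30-min cpd preincubation, RT. Ex340/Em450 read t=0, t=15 min.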
Sequence of Glutathione peroxidase 1 (Homo sapiens) (P07203 whole entry, looked up): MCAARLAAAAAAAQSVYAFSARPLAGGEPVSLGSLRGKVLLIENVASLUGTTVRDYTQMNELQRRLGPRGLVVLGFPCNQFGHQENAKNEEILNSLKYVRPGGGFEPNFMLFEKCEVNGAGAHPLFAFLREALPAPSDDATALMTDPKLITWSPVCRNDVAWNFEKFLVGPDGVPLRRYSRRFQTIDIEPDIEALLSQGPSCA
The target of assay [8] is Phospholipid hydroperoxide glutathione peroxidase GPX4 (Homo sapiens) (UniProt P36969). The experiment in a line: Primary qHTS Assay for Inhibitors of Recombinant Selenoprotein Glutathione Peroxidase 4 (GPX4) (AID 1845192; active = well fitted curve in the direction sought with a large enough effect; an effect the other way counts as inactive or inconclusive; note: nearly all actives have a fitted effect of over 65% in size; for activity change, negative = inhibition: % is set by controls: 0 for no effect and ±100 for the full control effect). The essentials: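 qHTS, GR-coupled: GPX4 200 nM + cpd 30 min RT → GSH 1 mM, NADPH 0.5 mM, GR 100 nM → CHP 0.5 mM start; fluor 340/450 at t0 and t15 min; no-enzyme wells as control.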
Sequence of Phospholipid hydroperoxide glutathione peroxidase GPX4 (Homo sapiens) (P36969 whole entry, looked up): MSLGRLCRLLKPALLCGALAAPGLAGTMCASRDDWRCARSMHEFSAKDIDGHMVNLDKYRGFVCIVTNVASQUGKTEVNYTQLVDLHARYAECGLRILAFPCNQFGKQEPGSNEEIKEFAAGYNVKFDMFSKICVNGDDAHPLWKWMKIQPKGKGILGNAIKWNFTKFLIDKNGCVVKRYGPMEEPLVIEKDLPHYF

Assay [9] concerns the target Peroxisome proliferator-activated receptor delta (Homo sapiens) (UniProt Q03181). The experiment in a line: qHTS assay for small molecule agonists of peroxisome proliferator-activated receptor delta signaling (AID 588534).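 Note: 0% = DMSO basal wells and 100% = positive control agonist at 10 µM.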 The essentials:
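Agonist-mode qHTS; reporter cells, 5 hrs 37 C pre-incubation; compound titration, 18 hrs 37 C; CCF4 dye, 2 hrs RT; fluorescence read. EC50/efficacy via Hill fit.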

The nature of assay [10]: Primary qHTS to identify inhibitors of SARS-CoV-2 cell entry (AID 1645846). Note: nearly all actives have a fitted effect of over 45% in size. Conditions: SARS-CoV-2 pseudovirus cell entry assay, luminescence; activity change, negative = inhibition: at 57.1 µM (top of the series) unless noted. A digest of the protocol:
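Inhibition of spike-mediated entry was scored in human ACE2-transfected Expi293F cells. Particles were MLV-pseudotyped with Wuhan-Hu-1 S carrying a 19-aa C-terminal deletion; signal was luciferase after two days, scaled between spike PP and fusion-protein-free PP.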

In assay [11] the target is Nuclear receptor subfamily 1 group I member 3 (Homo sapiens) (UniProt Q14994). Put plainly: Primary qHTS for antagonist of constitutive androstane receptor (CAR) against the NCATS DSHEA and TCM libraries (AID 1794836; active = well fitted curve in the direction sought with a large enough effect; an effect the other way counts as inactive or inconclusive). A digest of the protocol:
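HepG2 cells stably carrying hCAR and a CYP2B6 luciferase reporter (2,500 cells/well) attached for 5 h, then received compounds with 48 uM CITCO for 24 h at 37C. ONE-Glo luminescence read antagonism; CellTiter-Fluor (405/540 nm) gave viability.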

Assay [12] concerns the target Thyroid hormone receptor beta (Homo sapiens) (UniProt P10828). Put plainly: qHTS assay for small molecule agonists of thyroid hormone receptor beta signaling (AID 588545).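 Note: 0% = DMSO only and 100% = 10 nM T3.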 A digest of the protocol:
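Beta-lactamase reporter activity under TR response element control is measured in HEK 293 cells after 18 hrs compound exposure. Signal is ratiometric CCF4 fluorescence, 460/530 nm.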

A short description of assay [13]: qHTS assay for small molecule agonists of the antioxidant response element (ARE) signaling pathway (AID 651741; active = well fitted activation curve with a large enough effect in the signal ratio; the % refers to the signal ratio; note: % of control where 0% means no effect). A digest of the protocol:
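Reporter: beta-lactamase under ARE, stably in HepG2. Exposure: 16 h, 37 C, compounds delivered in DMSO by pin tool after 5 h cell preincubation. Readout: FRET substrate fluorescence after 2 h at RT.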

Records with an inconclusive call do not appear. Active and inactive are the calls of the source. Unless noted, calls come from the whole dose curve.

Sequence of Peroxisome proliferator-activated receptor delta (Homo sapiens) (Q03181 whole entry, looked up): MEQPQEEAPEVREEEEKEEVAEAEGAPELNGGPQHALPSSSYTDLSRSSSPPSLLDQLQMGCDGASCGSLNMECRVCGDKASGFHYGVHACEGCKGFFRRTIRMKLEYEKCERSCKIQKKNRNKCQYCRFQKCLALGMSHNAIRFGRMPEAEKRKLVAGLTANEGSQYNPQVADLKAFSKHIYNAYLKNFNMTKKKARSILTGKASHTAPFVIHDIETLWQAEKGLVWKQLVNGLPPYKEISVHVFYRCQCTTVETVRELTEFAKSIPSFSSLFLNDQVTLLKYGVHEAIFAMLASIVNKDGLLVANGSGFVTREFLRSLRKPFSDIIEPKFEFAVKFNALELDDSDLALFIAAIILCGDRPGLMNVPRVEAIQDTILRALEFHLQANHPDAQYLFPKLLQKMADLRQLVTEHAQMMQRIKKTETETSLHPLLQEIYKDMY
Sequence of Nuclear receptor subfamily 1 group I member 3 (Homo sapiens) (Q14994 whole entry, looked up): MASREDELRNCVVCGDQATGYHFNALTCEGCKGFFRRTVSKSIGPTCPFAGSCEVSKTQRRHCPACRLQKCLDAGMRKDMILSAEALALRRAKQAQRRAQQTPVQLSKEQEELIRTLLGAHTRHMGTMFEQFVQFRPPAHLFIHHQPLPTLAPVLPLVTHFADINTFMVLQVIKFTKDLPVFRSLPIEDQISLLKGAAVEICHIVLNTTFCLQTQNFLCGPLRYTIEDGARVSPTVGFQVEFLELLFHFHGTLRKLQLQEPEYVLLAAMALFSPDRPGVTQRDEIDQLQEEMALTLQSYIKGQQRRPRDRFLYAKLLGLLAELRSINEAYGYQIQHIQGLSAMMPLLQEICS
Sequence of Thyroid hormone receptor beta (Homo sapiens) (P10828 whole entry, looked up): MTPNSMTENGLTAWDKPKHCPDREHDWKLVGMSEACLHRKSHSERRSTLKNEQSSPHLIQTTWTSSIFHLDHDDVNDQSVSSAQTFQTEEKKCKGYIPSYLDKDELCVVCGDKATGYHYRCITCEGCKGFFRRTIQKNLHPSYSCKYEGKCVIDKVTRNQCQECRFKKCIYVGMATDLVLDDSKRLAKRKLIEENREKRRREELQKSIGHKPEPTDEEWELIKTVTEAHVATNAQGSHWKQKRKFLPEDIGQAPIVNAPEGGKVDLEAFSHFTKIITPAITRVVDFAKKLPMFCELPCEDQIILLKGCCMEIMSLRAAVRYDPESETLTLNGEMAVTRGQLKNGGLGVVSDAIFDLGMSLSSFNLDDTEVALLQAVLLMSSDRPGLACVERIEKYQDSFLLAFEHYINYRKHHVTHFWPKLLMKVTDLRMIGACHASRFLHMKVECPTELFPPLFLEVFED

With `CC1(C)C2CCC1(C)C(O)C2` (stereo unspecified), the Potency result in [1], in assay [2], in assay [3], in assay [4], in [5] and in assay [6] was “inactive” throughout.

For the molecule `COC1(O[C@H]2CC[C@H]3[C@@H]4CC[C@H]5C[C@@H]6S[C@@H]6C[C@]5(C)[C@H]4CC[C@]23C)CCCC1`, the Potency entry in assay [1], in assay [2], in assay [3], in [4], in assay [5] and in [7] was “inactive” each time. Also, the Potency result in assay [8] was “inactive”.

`C/C=C/C=C/C(=O)O`: in assay [9], the molecule was called inactive. The Potency result in assay [1], in assay [2], in [3], in [4], in assay [5] and in assay [10] was “inactive” in each case.

As to `CC(C)=CCC/C(C)=C/CC/C(C)=C/CC/C(C)=C/CC1=C(C)C(=O)c2ccccc2C1=O`, the Potency entry in assay [1], in [2], in [3], in assay [4], in [5] and in assay [11] was “inactive” each time. Moreover, the Potency entry in assay [6] is “inactive”.

With `CC(=O)CCC1C(=O)N(c2ccccc2)N(c2ccccc2)C1=O`, the Potency entry in [1], in assay [2], in assay [3] and in assay [4] was “inactive” each time. Moreover, the activity change, negative = inhibition in [10] is -21%.

Regarding `CC/C=C\C/C=C\C/C=C\C/C=C\C/C=C\CCCC(=O)O`, the Potency entry in assay [1], in [2], in assay [3], in assay [4], in assay [5] and in assay [6] was “inactive” each time. For the same molecule, the activity change, negative = inhibition in [10] is -29%.

As for `COc1ccc(C(=O)Nc2ccccc2CCC2CCCCN2C)cc1` (stereo unspecified), the Potency entry in assay [1], in assay [2], in assay [3] and in assay [4] was “inactive” in each case. The activity change, negative = inhibition in [10] is -20%.

Regarding `C=Cc1ccccc1`, the molecule was classed as inactive in [9] and in [12]. Also, the Potency result in [13], in [1], in [2], in assay [3], in assay [4] and in [5] was “inactive” each time.

Take `COC(=O)c1ccccc1O`: the molecule was called inactive in assay [9]. Moreover, the Potency result in [1], in [2], in [3], in assay [4] and in assay [5] was “inactive” throughout. Moreover, the activity change, negative = inhibition in [10] turned out to be 3.44%.

Consider `CC[C@H]1OC(=O)C[C@@H](O)[C@H](C)[C@@H](O[C@@H]2O[C@H](C)[C@@H](O[C@H]3C[C@@](C)(O)[C@@H](O)[C@H](C)O3)[C@H](N(C)C)[C@H]2O)[C@@H](CC=O)C[C@@H](C)C(=O)/C=C/C(C)=C/[C@@H]1CO[C@@H]1O[C@H](C)[C@@H](O)[C@@H](OC)[C@H]1OC`, for which the Potency result in assay [1], in assay [2], in assay [3], in assay [4] and in assay [10] was “inactive” in each case.

In the case of `C#C[C@]1(O)CC[C@H]2[C@@H]3CCC4=C/C(=N/O)CC[C@@H]4[C@H]3CC[C@@]21CC`, the Potency result in assay [1], in [2], in assay [3] and in assay [4] was “inactive” in each case. Also, the activity change, negative = inhibition in assay [10] was -1.12%.

Consider `CC[C@H]1C2C[C@H]3[C@@H]4N(C)c5ccccc5[C@@]45C[C@H](C2[C@H]5O)N3[C@@H]1O` (stereo partly specified), for which the Potency entry in assay [1], in [2], in [3], in assay [4], in [5] and in assay [7] was “inactive” each time. Besides, in assay [8], the Potency result was “inactive”.

`CC1(C)S[C@@H]2[C@H](N)C(=O)N2[C@@H]1C(=O)O`: the outcome in assay [1] is “inactive [at 5.34 µM]”; in assay [2] it was “inactive [at 5.34 µM]”; in assay [3] it was “inactive [at 5.34 µM]”; in assay [4], “inactive [at 5.34 µM]”; in assay [5], “inactive [at 5.25 µM]”; in assay [10], “inactive [at 5.25 µM]”. Besides, in assay [8], the outcome was “inactive [at 4.52 µM]”. In addition, in assay [7], the activity, negative = inhibition is 1.27% [at 4.49 µM] (inactive).

`CC(C)=CCC/C(C)=C/C=C/C(C)=C/C=C/C(C)=C/C=C/C=C(C)/C=C/C=C(C)/C=C/C=C(\C)CCC=C(C)C`: the Potency result in [1], in assay [2], in assay [3], in assay [4], in [5] and in [11] was “inactive” in each case. Besides, the Potency result in assay [6] is “inactive”.

For `O=C(O[C@H]1C[N+]2(CCCOc3ccccc3)CCC1CC2)C(O)(c1cccs1)c1cccs1`, the Potency result in [1], in assay [2], in assay [3] and in assay [4] was “inactive” each time. Besides, in [10], the activity change, negative = inhibition was -28.6%.

As to `CC1=C(/C=C/C(C)=C/C=C/C(C)=C/CO)C(C)(C)CCC1`, in assay [9], the outcome was inactive. Also, the Potency entry in assay [1], in [2], in assay [3], in [4], in assay [5] and in assay [6] was “inactive” each time. In addition, the activity change, negative = inhibition in assay [10] is -23.2%.

Regarding `C[C@H]1[C@H](O)[C@@H](C)/C=C/C=C/CC/C=C/C=C/C=C/C=C/C(OC2O[C@H](C)[C@@H](O)[C@H](N)[C@@H]2O)CC2O[C@](O)(CC(O)C(O)CCC(O)CC(O)CC(O)CC(=O)O[C@H]1C)CC(O)C2C(=O)O` (stereo partly specified), the Potency result in assay [1], in assay [2], in assay [3], in assay [4], in assay [5] and in assay [7] was “inactive” each time. Further, in [10], the activity change, negative = inhibition is -22.7%.

As for `CCCCC(=O)O[C@]1(C(=O)COC(C)=O)CC[C@H]2[C@@H]3CCC4=CC(=O)C=C[C@]4(C)[C@H]3[C@@H](O)C[C@@]21C`, the Potency entry in assay [1], in assay [2], in assay [3] and in assay [4] was “inactive” in each case. Moreover, the activity change, negative = inhibition in [10] is -22.7%.

As to `COC(=O)N[C@H](C(=O)N1CCC[C@H]1C(=O)Nc1ccc([C@@H]2CC[C@@H](c3ccc(NC(=O)[C@@H]4CCCN4C(=O)[C@@H](NC(=O)OC)C(C)C)cc3)N2c2ccc(C(C)(C)C)cc2)cc1)C(C)C`, the Potency entry in assay [1], in [2], in [3] and in [4] was “inactive” each time. The activity change, negative = inhibition in [10] is -22.9%.
